An excerpt weighted towards active compounds, which were near 0.53% of everything screened.
IL-2 act: activators of IL-2; activation, % (series mostly up to about 46 µM); AID 652025; actives 0.065% (n = 360,000); IL-2 activation reporter assay, cell-based qHTS; stimulated with anti-CD3/CD4/CD28 beads; in transgenic mouse T cells; in the data active means activation above about 50%; inconclusive means mostly about 30% to 49%; further: 0% is about no effect
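Unstimulated transgenic mouse T cells; 60-min compound exposure; bead-based TCR/CD4/CD28 stimulation; 18 h culture, 37 degrees C; dual fluorescence (EGFP, DsRed) plate cytometry.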
Vif-A3F inh: inhibitors of Vif-A3F interaction; HeLa A3F-eYFP + Vif (tagged APOBEC3F with the HIV-1 protein that degrades it), YFP fluorescence increase; Potency, µM (titrated, usually from 46.1 µM), inactives show at the highest dose activity, negative = active; actives 0.2% (n = 390,000); further: potency means the concentration at half of the fitted maximal effect; % of control where 0% means no effect; nearly all actives have a fitted effect of over 65% in size
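HeLa cells stably expressing Vif plus C-terminally eYFP-tagged A3F were seeded, incubated overnight at 37 deg C, dosed with compound, incubated overnight again at 37 deg C. Yellow fluorescence (Ex 488/Em 500-530) reported blocked Vif-mediated A3F-eYFP degradation.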
Vif-A3G inh: blocks the Vif interaction with human APOBEC3G | HeLa A3G-eYFP + Vif (tagged APOBEC3G with the HIV-1 protein that degrades it), YFP fluorescence, overnight | Potency, µM (titrated, usually from 46.1 µM), inactives show top-dose activity, negative = active, usual class: inhibitors | actives 0.076% (n = 410,000); further: potency means the concentration at half of the fitted maximal effect; on the % scale 0 is the no-effect control and ±100 the full control effect; nearly all actives have a fitted effect of over 60% in size
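Read-out is eYFP fluorescence (Ex 488/Em 500-530) from Vif-expressing HeLa A3G-eYFP cells; more signal means A3G escaped Vif-mediated degradation. Cells plated overnight, compound pinned in, incubated overnight at 37 deg C.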
PKM2 activator: increases activity of human pyruvate kinase M2; P14618; Potency, µM (titrated, usually from 57.5 µM), for inactives: at the highest dose activation, hits mostly activators; AID 1631; actives 0.34% (n = 260,000); purified PKM2, Kinase-Glo ATP luminescence, activation; response scale: 0% is enzyme alone, no compound; further: potency means the concentration at half of the fitted maximal effect; on the % scale 0 is the no-effect control and ±100 the full control effect; nearly all actives have a fitted effect of over 55% in size
Target sequence (P14618 whole entry, looked up): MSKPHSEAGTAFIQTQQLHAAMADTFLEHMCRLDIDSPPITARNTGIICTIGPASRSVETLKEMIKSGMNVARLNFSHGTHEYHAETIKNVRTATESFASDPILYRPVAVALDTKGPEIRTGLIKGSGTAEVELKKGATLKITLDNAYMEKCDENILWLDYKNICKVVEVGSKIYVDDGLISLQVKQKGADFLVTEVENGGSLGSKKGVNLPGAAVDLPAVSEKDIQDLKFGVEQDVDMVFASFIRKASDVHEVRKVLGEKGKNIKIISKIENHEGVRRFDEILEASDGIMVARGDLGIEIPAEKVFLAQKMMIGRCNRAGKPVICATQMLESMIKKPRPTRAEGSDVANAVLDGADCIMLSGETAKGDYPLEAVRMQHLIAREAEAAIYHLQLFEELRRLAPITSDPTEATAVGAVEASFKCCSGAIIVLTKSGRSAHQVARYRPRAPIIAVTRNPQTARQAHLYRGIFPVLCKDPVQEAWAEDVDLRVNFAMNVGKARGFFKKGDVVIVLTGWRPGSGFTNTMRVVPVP
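ATP formation by purified human PK-M2, quantified via coupled luciferase luminescence after 1 h at room temperature with 0.1 mM ADP and 0.5 mM PEP final.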
* = called active by the depositor; ! = not confirmed by another sample; [ ] = another dose, or the depositor's remark. Unless noted, the call rests on the fitted dose curve; in most records, active means well fitted curve in the direction sought with a large enough effect; inconclusive means small, poorly fitted or top-dose-only effect, or another doubt; inactive means no such curve, though single readings can be large; an effect the other way counts as inactive or inconclusive.

Results for O=[N+]([O-])c1ccc2c(c1)Cc1cc(O)ccc1-2 ?
IL-2 act: -3; Vif-A3F inh: -2%; Vif-A3G inh: -3%

What do the screens show for `O=C(NCc1ccccc1)c1cccc(Nc2nc3ccccc3n3nnnc23)c1`?
Vif-A3F inh: inconclusive; Vif-A3G inh: 3%

Results for c1ccc2c(c1)-c1cccc3cccc-2c13 ?
IL-2 act: -1; Vif-A3F inh: -3%; Vif-A3G inh: -2%

How did COC(=O)Cn1cc(/C=C2\C(=O)NC(=O)N(c3ccc(OC)cc3)C2=O)c2ccccc21 do in these assays?
IL-2 act: 92*; Vif-A3F inh: inconclusive; Vif-A3G inh: 1%

Results for CCOC(=O)c1c(/N=C/C2C(=O)NC(=O)NC2=O)sc2c1CCC2 ?
IL-2 act: 76*; Vif-A3F inh: 7%; Vif-A3G inh: -5%; PKM2 activator: 5%

Results for Cc1ccc(Cl)cc1NC(=O)Cn1c(=O)oc2cc(S(=O)(=O)N3CCCCCC3)ccc21 ?
Vif-A3F inh: inconclusive; Vif-A3G inh: -8%

What do the screens show for `Cc1ccc(N2C(=O)NC(=O)/C(=C\c3ccc([N+](=O)[O-])o3)C2=O)cc1`?
PKM2 activator: -3%

Results for O=C1NC(=O)N(c2ccc3c(c2)OCO3)C(=O)/C1=C\c1ccsc1 ?
IL-2 act: 1; Vif-A3F inh: -16%; Vif-A3G inh: 5%; PKM2 activator: inconclusive

How did COc1cc([C@@H]2c3cc4c(cc3[C@@H](OC)[C@H]3COC(=O)[C@H]23)OCO4)cc(OC)c1O do in these assays?
IL-2 act: 0; Vif-A3F inh: -11%; Vif-A3G inh: -2%; PKM2 activator: 32µM*

How did COc1ccc(C2=C(C(C)=O)Sc3nnc(-c4ccc(Cl)cc4)n3N2C(C)=O)cc1OC do in these assays?
Vif-A3F inh: inconclusive; Vif-A3G inh: -6%

How did O=c1[nH]c(=O)n(Cc2ccccc2)c(O)c1C=NCCCO do in these assays?
IL-2 act: 4; Vif-A3F inh: -11%; Vif-A3G inh: -2%; PKM2 activator: 3%

What do the screens show for `CN(C)c1ccc(C=Cc2ccnc3c(O)cccc23)cc1`?
IL-2 act: 148*; Vif-A3F inh: inconclusive; Vif-A3G inh: -7%

Results for C=CCn1c(O)c(/C=C2/C=CC=N2)c(=O)[nH]c1=O ?
IL-2 act: -2; Vif-A3F inh: -15%; Vif-A3G inh: inconclusive; PKM2 activator: 1%

What do the screens show for `COc1cc2c(cc1C=O)OCO2`?
IL-2 act: -1; Vif-A3F inh: 7%; Vif-A3G inh: -3%; PKM2 activator: -6%

Results for CCn1c(NN=O)nc2ccccc21 ?
IL-2 act: -2; Vif-A3F inh: 11µM*; Vif-A3G inh: 3%; PKM2 activator: 1%

Results for CCN(CC)C(=O)c1c(C)[nH]c(=S)c(C#N)c1-c1ccco1 ?
IL-2 act: -5; Vif-A3F inh: -8%; Vif-A3G inh: 0%; PKM2 activator: -36%

Results for O=C1NC(=O)N(c2ccc3c(c2)OCO3)C(=O)/C1=C\c1ccc(-c2ccccc2C(=O)O)o1 ?
IL-2 act: -1; Vif-A3F inh: 0%; Vif-A3G inh: -3%; PKM2 activator: 25µM*

Results for Cc1c(Cl)cccc1NC(=O)c1oc2ccc(S(=O)(=O)N3CCC4(CC3)OCCO4)cc2c1C ?
Vif-A3F inh: 8%; Vif-A3G inh: inconclusive

Results for Nc1c(Br)cc2c3c(cccc13)-c1ccccc1-2 ?
IL-2 act: 82*; Vif-A3F inh: 11µM*; Vif-A3G inh: inconclusive

How did COc1ccccc1NC(=O)Cn1c(=O)n(-c2cccc(Cl)c2)c(=O)c2sc3ccccc3c21 do in these assays?
Vif-A3F inh: inconclusive; Vif-A3G inh: 2%

How did COc1ccc(N2C(=O)NC(=O)/C(=C\c3cn(C)c4ccccc34)C2=O)cc1 do in these assays?
IL-2 act: 2; Vif-A3F inh: 22µM*; Vif-A3G inh: 2%

How did CCN(CC)c1ccc(C=C2C(=O)N(C)C(=S)N(C)C2=O)o1 do in these assays?
IL-2 act: 0; Vif-A3F inh: inactive; Vif-A3G inh: inconclusive; PKM2 activator: 3%

What do the screens show for `On1ccccc1=S`?
IL-2 act: -1; Vif-A3F inh: 7%; Vif-A3G inh: inconclusive

What do the screens show for `CN1C(=O)C(=Cc2ccc(N3CCCCC3)o2)C(=O)N(C)C1=S`?
IL-2 act: -6; Vif-A3F inh: 4µM*; Vif-A3G inh: inconclusive; PKM2 activator: -5%

How did O=c1[nH]c(=O)n(Cc2ccccc2Cl)c(O)c1/C=C1/C=CC=N1 do in these assays?
IL-2 act: -3; Vif-A3F inh: 8.9µM*; Vif-A3G inh: inconclusive; PKM2 activator: -2%

How did O=C(O)Cn1cc(/C=C2\C(=O)NC(=O)N(c3ccc(F)cc3)C2=O)c2ccccc21 do in these assays?
PKM2 activator: 5%[11.5 µM]

Results for O=C1NC(=O)N(c2ccc3c(c2)OCO3)C(=O)/C1=C/c1ccc(N2CCCCC2)o1 ?
IL-2 act: 1; Vif-A3F inh: 22µM*; Vif-A3G inh: inconclusive; PKM2 activator: 5%

Results for CCOC(=O)c1c(/N=C/c2c(O)n(-c3cccc(C)c3)c(=O)[nH]c2=O)sc2c1CCCC2 ?
IL-2 act: 1; Vif-A3F inh: 5%; Vif-A3G inh: -5%; PKM2 activator: -1%

What do the screens show for `CCCCn1c(O)c(/C=C2/C=CC=N2)c(=O)[nH]c1=O`?
IL-2 act: 1; Vif-A3F inh: inconclusive; Vif-A3G inh: 10µM*; PKM2 activator: 1%

What do the screens show for `ClCCN(CCCl)c1ccc(C=Cc2ccncn2)cc1`?
IL-2 act: -1; Vif-A3F inh: 22µM*; Vif-A3G inh: -31%

How did CCC(=NCCc1ccccc1)c1c(O)[nH]c(=O)[nH]c1=O do in these assays?
IL-2 act: -5; Vif-A3F inh: -4%; Vif-A3G inh: 0%; PKM2 activator: -1%

How did CCN(CC)c1nc2ccccc2nc1C(=O)Nc1cccc(C(C)=O)c1 do in these assays?
Vif-A3F inh: -15%; Vif-A3G inh: inconclusive

What do the screens show for `Nc1ccc2c(c1)Cc1cc([N+](=O)[O-])ccc1-2`?
IL-2 act: -5; Vif-A3F inh: 11µM*; Vif-A3G inh: inconclusive; PKM2 activator: -8%

What do the screens show for `S=c1[nH]c2cc(Br)cnc2[nH]1`?
IL-2 act: 1; Vif-A3F inh: 10%; Vif-A3G inh: -3%; PKM2 activator: inconclusive

What do the screens show for `CC(=NCCc1ccccc1)c1c(O)[nH]c(=O)[nH]c1=O`?
IL-2 act: -4; Vif-A3F inh: -14%; Vif-A3G inh: 1%; PKM2 activator: 28µM*

What do the screens show for `CCN(CC)c1ccc(N=Cc2c(O)n(Cc3ccccc3)c(=O)[nH]c2=O)cc1`?
IL-2 act: -1; Vif-A3F inh: 7.9µM*!; Vif-A3G inh: inconclusive; PKM2 activator: 3%

How did COc1cc(C(=O)N/N=C/c2ccc(OC(=O)N3CCOCC3)cc2)cc(OC)c1OC do in these assays?
IL-2 act: -1; Vif-A3F inh: inconclusive; Vif-A3G inh: inconclusive; PKM2 activator: -7%

Results for CCn1c(P(C)(=O)O)nc2ccccc21 ?
IL-2 act: 0; Vif-A3F inh: 0%; Vif-A3G inh: 0%; PKM2 activator: 22%
